Results filed as inconclusive are left out. Entries that show only a call come without a potency. Calls of active or inactive are those of the source. Unless noted, the call rests on the fitted dose curve; in most records, active means well fitted curve in the direction sought with a large enough effect; inconclusive means small, poorly fitted or top-dose-only effect, or another doubt; inactive means no such curve, though single readings can be large; an effect the other way counts as inactive or inconclusive.
Legend:
[1] = qHTS assay for measurement of the activity of small molecule inhibitors on Zika virus induced Caspase-3 activity in human iPSC derived neural progenitor cells (hNPCs) (AID 1224857); further: nearly all actives have a fitted effect of over 65% in size
In short: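 Percent inhibition of virus-induced caspase-3/7 luminescence (Caspase-Glo), scaled between uninfected cells and Zika-infected cells. hNPCs received compound 1 hr before ZIKV at 2 FFU/cell, with 6 hours infection at 37 C.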

[2] = qHTS assay for measurement of the activity of small molecule inhibitors on Zika virus induced Caspase-3 activity in human astrocytoma cells (AID 1224859)
In short: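 Luminescent caspase-3/7 read-out (30 min reagent, room temperature) in human SNB-19 cells infected 6 h with ZIKV (2 FFU/cell) after 1 h compound pre-incubation; Data were normalised to uninfected and infected wells.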

[3] = Natriuretic polypeptide receptor (hNpr1) antagonism - Pilot counterscreen GloSensor control cell line (AID 1347045; calls by dose curve; further: potency means the concentration at half of the fitted maximal effect)
In short: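 HEK293 cGMP GloSensor cells preloaded 2 h with 2% GloSensor reagent, then compound 30 min before baseline luminescence read. Stimulated with 50 uM sodium nitroprusside, 20 min at room temperature, then read again; counterscreen for Npr1 antagonism.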

[4] = biological target: Atrial natriuretic peptide receptor 1 (Homo sapiens) (UniProt P16066); experiment: Natriuretic polypeptide receptor (hNpr1) antagonism - Pilot screen (AID 1347049; calls by dose curve;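 further: agonist-evoked cGMP luminescence read 20 min after hNppA addition; series mostly up to about 58 µM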)
In short: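 HEK293 cells expressing hNpr1 and GloSensor cGMP luciferase, 1500/well, loaded with 2% GloSensor reagent 2 h, compound 30 min at room temperature; luminescence read before and 20 min after 0.1 nM hNppA stimulation.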

[5] = biological target: Atrial natriuretic peptide receptor 2 (Homo sapiens) (UniProt P20594); experiment: Natriuretic polypeptide receptor (hNpr2) antagonism - Pilot subtype selectivity assay (AID 1347050; calls by dose curve)
In short: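 HEK293 cells expressing hNpr2 and a GloSensor cGMP luciferase sensor, 1500/well, preloaded 2 h with 2% GloSensor reagent, compound 30 min, then 1 nM hNppC for 20 min. Antagonism from luminescence after versus baseline pre-read; LOPAC in 1:5 titrations.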

[6] = NS1 protein of Zika virus - qHTS assay to identify small molecule inhibitors in human HEK 293 cells (AID 1347053); further: series mostly up to about 46 µM; nearly all actives have a fitted effect of over 55% in size
In short: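 HEK 293; 20 h pre-culture, 37 C/5% CO2; cpd 1 h pre-infection; ZIKV MR766, MOI = 0.5, 24 h, 37 C; TR-FRET NS1 readout (two anti-NS1 Abs); norm. to no-virus vs infected.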

[7] = biological target: T1, Tyrosine-protein phosphatase non-receptor type substrate 1 (Homo sapiens) + Leukocyte surface antigen CD47 (Homo sapiens) (UniProt P78324+Q08722); experiment: CD47-SIRPalpha protein protein interaction - LANCE assay qHTS validation (AID 1347057; active means well fitted curve in the direction sought with a large enough effect in the signal ratio, with a control signal flat, not every such curve was filed as active; the % refers to the signal ratio; further: series mostly up to about 38 µM)
In short: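 First, His-tagged CD47 and Eu-labelled anti-His antibody met the compound for 30 min; next, site-specifically biotinylated SIRPalpha was added for 30 min; finally streptavidin-APC was added before reading the TR-FRET ratio.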

[8] = biological target: T1, Tyrosine-protein phosphatase non-receptor type substrate 1 (Homo sapiens) + Leukocyte surface antigen CD47 (Homo sapiens); experiment: CD47-SIRPalpha protein protein interaction - HTRF assay qHTS validation (AID 1347058; active means well fitted curve in the direction sought with a large enough effect in the signal ratio, not every such curve was filed as active; the % refers to the signal ratio;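 further: recombinant soluble extracellular CD47 with His tag and biotinylated SIRPalpha domains; series mostly up to about 38 µM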)
In short: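 TR-FRET read (Ch1/Ch2 ratio) of soluble extracellular CD47 and Avi-biotinylated SIRPalpha domains in PBS pH 7.4 with 0.05% IGEPAL; 7-point compound titration. Sequential 30 min room-temperature steps; non-biotinylated SIRPalpha as control inhibitor.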

[9] = biological target: T1, Tyrosine-protein phosphatase non-receptor type substrate 1 (Homo sapiens) + Leukocyte surface antigen CD47 (Homo sapiens); experiment: CD47-SIRPalpha protein protein interaction - Alpha assay qHTS validation (AID 1347059);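 further: bead proximity luminescence from CD47 binding SIRPalpha after compound preincubation with SIRPalpha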
In short: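 Biotinylated Avi-tagged SIRPalpha (25 nM) preincubated 30 min with compound, then His-tagged CD47 (12.5 nM) added 30 min; AlphaScreen with Ni-NTA acceptor and streptavidin donor beads. PBS pH 7.4, 0.05% IGEPAL, room temperature; 7-point titrations.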

[10] = biological target: Parathyroid hormone/parathyroid hormone-related peptide receptor (Homo sapiens) (UniProt Q03431); experiment: qHTS for PTHR1 Agonists: Optimization Screen against the NCGC LOPAC library (AID 1347079);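 further: GloSensor cAMP luminescence in HEK-293 GP2 cells expressing human PTHR1 with IBMX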
In short: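 Agonist readout: GloSensor cAMP luminescence, read after 15 min at room temperature. HEK-293-derived GP2 line carries PTHR1; compounds tested as a titration for 1 hr at 37C in presence of IBMX. M-PTH (1-15) served as control.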

[11] = biological target: N-terminal Xaa-Pro-Lys N-methyltransferase 1 (Homo sapiens) (UniProt Q9BV86); experiment: qHTS Assay for Inhibitors of N-terminal methyltransferase 1 (NTMT1): LOPAC validation of the NTMT1 SAHH-coupled ThioGlo3 Assay (AID 1347143);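 further: SAH from peptide methylation measured as thiol fluorescence via SAHH coupling and ThioGlo3; nearly all actives have a fitted effect of over 70% in size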; further: potency means the concentration at half of the fitted maximal effect
In short: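 Recombinant human NTMT1 (125nM) was pre-incubated 1 min at room temperature with compounds over a concentration range, then a mix of 100uM SAM, 10uM SAHH and 15uM ThioGlo3 (concentrations in added reagent) was added. ThioGlo3 fluorescence (ex 340/em 450nm) after 30 min was normalized to the initial reading.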

[12] = system: Zika virus NS2B-NS3 protease (unlinked); experiment: Optimization of GU AMC qHTS for Zika virus inhibitors: Unlinked NS2B-NS3 protease assay (AID 1347151); further: nearly all actives have a fitted effect of over 80% in size; further: potency means the concentration at half of the fitted maximal effect
In short: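 Percent inhibition is derived from the 15-min change in AMC fluorescence, normalized against no-inhibitor and no-enzyme controls, then fitted to a 4-parameter Hill curve. Aprotinin was the intraplate control.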

[13] = biological target: Furin (Homo sapiens) (UniProt P09958); experiment: Furin counterscreen qHTS for Zika virus inhibitors (AID 1347149);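 further: purified recombinant full-length human furin enzyme at 5 nM; fluorescence gain from furin cutting a BOC-RVRR-AMC peptide substrate over 15 min; top concentration of the series differs between compounds; nearly all actives have a fitted effect of over 70% in size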
In short: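 Fluorogenic cleavage of BOC-RVRR-AMC (2 microM final, Km ~15 µM) was monitored (ex 340, em 450 nm) at 37C after 15 min RT preincubation of 5 nM furin with compounds in HEPES pH 7.0 buffer with CaCl2 and Triton X-100. Percent inhibition was fitted to a 4-parameter Hill curve.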

[14] = system: Zika virus NS2B-NS3 protease (linked construct); experiment: Confirmatory screen NINDS AMC qHTS for Zika virus inhibitors (AID 1347152);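 further: AMC fluorescence gain from cleaved Bz-Nle-KRR-AMC substrate over 15 min; top concentration of the series differs between compounds; nearly all actives have a fitted effect of over 70% in size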
In short: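 In this dose-response qHTS, AMC release from 10 microM Bz-Nle-KRR-AMC by 1 nM linked protease is measured over 15 minutes (about 20% conversion) at pH 8.0. Percent inhibition is fitted to a 4-parameter Hill curve.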

[15] = system: Zika virus NS2B-NS3 protease (unlinked complex); experiment: Confirmatory screen GU AMC qHTS for Zika virus inhibitors (AID 1347153); further: nearly all actives have a fitted effect of over 70% in size
In short: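 Unlinked enzyme 25 nM, Tris pH 8.0/0.01% Tween 20; cpd 15 min RT, dark; + AMC substrate 10 µM (Km 18.3 µM); 340/450 nm read at t0 and 15 min; % inhibition → 4-param fit.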

[16] = P-glycoprotein substrates identified in KB-3-1 adenocarcinoma cell line, qHTS therapeutic library screen (AID 1346986); further: nearly all actives have a fitted effect of over 60% in size
In short: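 KB-3-1 parental and colchicine-selected P-gp-overexpressing KB-8-5-11 cells (colchicine omitted during assay), 500 cells/well, dosed in dose-response for 72 h at 37 °C; CellTiter-Glo luminescence. Cytotoxic: curve class -1.1 to -2.4, max response >50%, AC50 < 10 uM.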

[17] = P-glycoprotein substrates identified in KB-8-5-11 adenocarcinoma cell line, qHTS therapeutic library screen (AID 1346987); further: nearly all actives have a fitted effect of over 65% in size
In short: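 KB-8-5-11, a colchicine-selected P-gp-overexpressing KB-3-1 subline, was grown without colchicine for the assay. Cells were seeded at 500 cells/well, dosed in concentration-response and incubated 72 h at 37 degree C, 5% CO2. Viability was read by CellTiter-Glo luminescence.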

Parathyroid hormone/parathyroid hormone-related peptide receptor (Homo sapiens), sequence (Q03431 whole entry, looked up): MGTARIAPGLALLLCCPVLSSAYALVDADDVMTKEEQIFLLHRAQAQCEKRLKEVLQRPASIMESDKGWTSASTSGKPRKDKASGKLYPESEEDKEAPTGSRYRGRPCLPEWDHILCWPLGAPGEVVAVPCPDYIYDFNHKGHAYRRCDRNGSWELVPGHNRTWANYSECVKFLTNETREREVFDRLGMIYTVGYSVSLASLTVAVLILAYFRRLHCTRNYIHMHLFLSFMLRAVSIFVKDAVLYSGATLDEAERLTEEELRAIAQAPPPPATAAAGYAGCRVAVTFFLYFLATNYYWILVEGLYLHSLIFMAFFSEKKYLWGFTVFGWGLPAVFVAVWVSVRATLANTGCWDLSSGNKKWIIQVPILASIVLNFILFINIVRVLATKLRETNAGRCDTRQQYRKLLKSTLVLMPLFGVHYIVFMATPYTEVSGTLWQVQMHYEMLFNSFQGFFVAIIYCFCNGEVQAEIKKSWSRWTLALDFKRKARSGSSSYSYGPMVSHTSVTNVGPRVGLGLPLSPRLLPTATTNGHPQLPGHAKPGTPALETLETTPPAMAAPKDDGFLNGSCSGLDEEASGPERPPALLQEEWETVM
N-terminal Xaa-Pro-Lys N-methyltransferase 1 (Homo sapiens), sequence (Q9BV86 whole entry, looked up): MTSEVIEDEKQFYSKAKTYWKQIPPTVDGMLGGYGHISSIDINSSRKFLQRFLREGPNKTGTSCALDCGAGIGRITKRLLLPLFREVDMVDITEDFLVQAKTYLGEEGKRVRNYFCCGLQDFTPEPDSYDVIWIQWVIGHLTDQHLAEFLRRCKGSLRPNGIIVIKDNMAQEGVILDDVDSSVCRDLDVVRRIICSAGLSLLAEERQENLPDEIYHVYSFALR
T1 sequence (P78324 whole entry, looked up): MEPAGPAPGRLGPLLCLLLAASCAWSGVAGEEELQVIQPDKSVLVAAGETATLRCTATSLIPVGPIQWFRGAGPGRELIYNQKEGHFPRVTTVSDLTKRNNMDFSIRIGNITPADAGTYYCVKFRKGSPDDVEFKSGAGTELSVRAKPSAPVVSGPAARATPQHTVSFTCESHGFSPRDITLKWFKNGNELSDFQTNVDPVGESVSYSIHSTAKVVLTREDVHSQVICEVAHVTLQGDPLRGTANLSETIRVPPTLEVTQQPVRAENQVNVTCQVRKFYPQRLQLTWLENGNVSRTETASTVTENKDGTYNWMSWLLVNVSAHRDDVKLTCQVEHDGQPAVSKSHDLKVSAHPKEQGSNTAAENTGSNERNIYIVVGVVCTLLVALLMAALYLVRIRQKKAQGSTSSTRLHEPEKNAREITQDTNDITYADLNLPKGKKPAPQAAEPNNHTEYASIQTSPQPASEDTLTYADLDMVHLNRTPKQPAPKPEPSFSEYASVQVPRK
T1 sequence (Q08722 whole entry, looked up): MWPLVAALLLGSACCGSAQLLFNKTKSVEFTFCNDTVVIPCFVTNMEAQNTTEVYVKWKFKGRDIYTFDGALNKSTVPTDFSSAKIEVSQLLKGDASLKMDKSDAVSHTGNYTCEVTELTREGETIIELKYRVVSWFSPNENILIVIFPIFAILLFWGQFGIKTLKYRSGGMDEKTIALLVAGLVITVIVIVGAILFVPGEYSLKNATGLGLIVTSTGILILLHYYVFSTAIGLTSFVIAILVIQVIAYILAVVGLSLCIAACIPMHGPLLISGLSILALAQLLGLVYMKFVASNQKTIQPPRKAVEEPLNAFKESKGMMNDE
Atrial natriuretic peptide receptor 2 (Homo sapiens), sequence (P20594 whole entry, looked up): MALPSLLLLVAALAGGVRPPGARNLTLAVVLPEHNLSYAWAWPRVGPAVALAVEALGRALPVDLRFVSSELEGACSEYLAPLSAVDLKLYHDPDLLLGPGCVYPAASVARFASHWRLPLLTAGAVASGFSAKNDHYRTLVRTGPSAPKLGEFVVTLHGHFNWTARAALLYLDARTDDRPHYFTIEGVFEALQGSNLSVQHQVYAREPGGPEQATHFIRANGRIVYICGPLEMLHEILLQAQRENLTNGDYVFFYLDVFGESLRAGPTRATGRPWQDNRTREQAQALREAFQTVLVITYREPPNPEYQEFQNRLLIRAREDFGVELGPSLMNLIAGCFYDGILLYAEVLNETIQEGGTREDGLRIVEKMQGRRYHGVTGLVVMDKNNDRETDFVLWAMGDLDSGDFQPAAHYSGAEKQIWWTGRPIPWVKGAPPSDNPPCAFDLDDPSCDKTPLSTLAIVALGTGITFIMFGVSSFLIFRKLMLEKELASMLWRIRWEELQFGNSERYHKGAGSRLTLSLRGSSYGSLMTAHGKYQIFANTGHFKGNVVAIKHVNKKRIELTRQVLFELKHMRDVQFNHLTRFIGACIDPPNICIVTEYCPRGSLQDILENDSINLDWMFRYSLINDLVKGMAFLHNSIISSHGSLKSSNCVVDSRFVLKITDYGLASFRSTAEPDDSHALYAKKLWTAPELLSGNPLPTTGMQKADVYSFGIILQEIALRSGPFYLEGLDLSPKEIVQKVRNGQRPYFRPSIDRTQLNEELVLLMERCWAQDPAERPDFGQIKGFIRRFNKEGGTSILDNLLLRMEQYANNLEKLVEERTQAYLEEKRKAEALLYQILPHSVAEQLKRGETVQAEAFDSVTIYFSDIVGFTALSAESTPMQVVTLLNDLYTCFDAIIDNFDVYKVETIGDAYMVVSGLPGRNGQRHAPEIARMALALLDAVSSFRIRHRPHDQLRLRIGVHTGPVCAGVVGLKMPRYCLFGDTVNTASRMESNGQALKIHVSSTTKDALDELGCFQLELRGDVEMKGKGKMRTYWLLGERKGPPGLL
Atrial natriuretic peptide receptor 1 (Homo sapiens), sequence (P16066 whole entry, looked up): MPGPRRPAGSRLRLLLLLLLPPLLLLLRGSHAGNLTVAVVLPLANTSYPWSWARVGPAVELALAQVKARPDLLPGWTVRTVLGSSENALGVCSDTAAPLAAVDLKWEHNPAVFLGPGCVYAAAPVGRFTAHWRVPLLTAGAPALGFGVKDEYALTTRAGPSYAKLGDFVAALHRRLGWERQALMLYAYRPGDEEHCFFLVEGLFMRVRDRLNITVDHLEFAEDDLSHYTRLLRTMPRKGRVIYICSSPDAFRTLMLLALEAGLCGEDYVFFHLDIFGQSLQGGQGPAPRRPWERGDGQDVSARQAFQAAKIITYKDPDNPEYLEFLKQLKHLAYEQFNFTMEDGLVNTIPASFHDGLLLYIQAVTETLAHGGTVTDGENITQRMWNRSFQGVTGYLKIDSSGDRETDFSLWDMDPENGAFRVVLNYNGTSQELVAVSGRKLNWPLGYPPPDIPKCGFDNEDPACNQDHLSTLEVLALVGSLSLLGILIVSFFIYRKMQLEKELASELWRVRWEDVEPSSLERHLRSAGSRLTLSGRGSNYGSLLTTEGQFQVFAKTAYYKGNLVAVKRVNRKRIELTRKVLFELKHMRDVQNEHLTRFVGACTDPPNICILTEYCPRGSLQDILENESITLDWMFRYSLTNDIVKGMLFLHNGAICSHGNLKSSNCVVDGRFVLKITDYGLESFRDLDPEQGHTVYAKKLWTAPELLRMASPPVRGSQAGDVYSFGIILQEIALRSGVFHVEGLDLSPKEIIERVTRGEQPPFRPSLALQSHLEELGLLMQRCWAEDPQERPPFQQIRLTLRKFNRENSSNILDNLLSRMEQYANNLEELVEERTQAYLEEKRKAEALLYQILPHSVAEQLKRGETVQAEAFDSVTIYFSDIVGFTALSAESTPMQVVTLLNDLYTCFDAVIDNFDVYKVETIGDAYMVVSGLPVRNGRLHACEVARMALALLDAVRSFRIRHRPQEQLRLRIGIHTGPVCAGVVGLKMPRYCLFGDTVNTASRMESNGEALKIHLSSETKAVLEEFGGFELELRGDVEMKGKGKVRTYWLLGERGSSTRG
Furin (Homo sapiens), sequence (P09958 whole entry, looked up): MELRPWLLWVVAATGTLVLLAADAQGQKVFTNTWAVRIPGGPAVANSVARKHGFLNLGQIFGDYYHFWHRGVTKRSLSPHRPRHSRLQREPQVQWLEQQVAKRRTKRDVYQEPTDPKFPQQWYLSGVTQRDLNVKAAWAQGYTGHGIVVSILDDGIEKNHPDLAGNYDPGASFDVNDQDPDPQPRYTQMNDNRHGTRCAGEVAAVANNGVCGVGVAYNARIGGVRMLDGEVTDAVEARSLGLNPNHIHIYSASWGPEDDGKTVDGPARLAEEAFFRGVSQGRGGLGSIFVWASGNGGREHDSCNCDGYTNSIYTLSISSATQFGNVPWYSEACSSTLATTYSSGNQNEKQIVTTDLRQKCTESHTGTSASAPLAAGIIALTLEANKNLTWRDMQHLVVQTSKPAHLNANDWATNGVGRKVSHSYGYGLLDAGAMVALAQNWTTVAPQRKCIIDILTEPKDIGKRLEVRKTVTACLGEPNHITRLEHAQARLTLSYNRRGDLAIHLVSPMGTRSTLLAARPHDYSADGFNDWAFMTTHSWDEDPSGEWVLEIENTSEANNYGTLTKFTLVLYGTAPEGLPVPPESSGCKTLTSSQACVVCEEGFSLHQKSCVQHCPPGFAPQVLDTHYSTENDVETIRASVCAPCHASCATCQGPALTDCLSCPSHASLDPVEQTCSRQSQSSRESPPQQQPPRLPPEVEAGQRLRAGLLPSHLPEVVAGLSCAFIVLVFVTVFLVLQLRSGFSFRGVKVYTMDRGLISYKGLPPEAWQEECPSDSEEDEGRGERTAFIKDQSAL

O[Si](CCCN1CCCCC1)(c1ccc(F)cc1)C1CCCCC1 (stereo not given)
Potency [1]: inactive
Potency [2]: inactive
Potency [3]: inactive
Potency [4]: inactive
Potency [5]: inactive
Potency [6]: inactive
Potency [7]: inactive
outcome [8]: inactive
Potency [9]: inactive
Potency [10]: inactive
Potency [11]: inactive
Potency [12]: inactive

COc1ccccc1N1CCN(CCCCN2C(=O)c3ccccc3C2=O)CC1
Potency [1]: inactive
Potency [2]: inactive
Potency [3]: inactive
Potency [4]: inactive
Potency [5]: inactive
Potency [6]: inactive
Potency [7]: inactive
outcome [8]: inactive
Potency [9]: inactive
Potency [10]: inactive
Potency [11]: inactive
Potency [12]: 23.8 µM (active)

CCCC[C@@]1(C2CCCC2)Cc2cc(OCC(=O)O)c(Cl)c(Cl)c2C1=O
Potency [1]: inactive
Potency [2]: inactive
Potency [3]: inactive
Potency [4]: inactive
Potency [5]: inactive
Potency [6]: inactive
Potency [7]: inactive
outcome [8]: inactive
Potency [9]: inactive
Potency [10]: inactive
Potency [11]: inactive
Potency [13]: inactive

C=CCn1c(=O)c2c(nc(-c3ccc(S(=O)(=O)O)cc3)n2C)n(C)c1=O
Potency [1]: inactive
Potency [2]: inactive
Potency [3]: inactive
Potency [4]: inactive
Potency [5]: inactive
Potency [6]: inactive
Potency [7]: inactive
outcome [8]: inactive
Potency [9]: inactive
Potency [10]: inactive
Potency [11]: 15.8 µM (active)
Potency [12]: 2.99 µM (active)

C#CCn1c(=O)c2c(ncn2C)n(C)c1=O
Potency [1]: inactive
Potency [2]: inactive
Potency [3]: inactive
Potency [4]: inactive
Potency [5]: inactive
Potency [6]: inactive
Potency [7]: inactive
outcome [8]: inactive
Potency [9]: inactive
Potency [10]: inactive
Potency [11]: inactive
Potency [12]: inactive

CC[N+](CC)(CC)CC(=O)Nc1c(C)cccc1C
Potency [1]: inactive
Potency [2]: inactive
Potency [3]: inactive
Potency [4]: inactive
Potency [5]: inactive
Potency [6]: inactive
Potency [7]: inactive
outcome [8]: inactive
Potency [9]: inactive
Potency [10]: inactive
Potency [11]: inactive
Potency [12]: inactive

NC(=O)CC[C@H](N)C(=O)O
Potency [1]: inactive
Potency [2]: inactive
Potency [3]: inactive
Potency [4]: inactive
Potency [5]: inactive
Potency [6]: inactive
Potency [7]: inactive
outcome [8]: inactive
Potency [9]: inactive
Potency [10]: inactive
Potency [11]: inactive
Potency [12]: inactive

NC1(C(=O)O)CCCCC1
Potency [1]: inactive
Potency [2]: inactive
Potency [3]: inactive
Potency [4]: inactive
Potency [5]: inactive
Potency [6]: inactive
Potency [7]: inactive
outcome [8]: inactive
Potency [9]: inactive
Potency [10]: inactive
Potency [11]: inactive
Potency [12]: inactive

N=C(N)c1ccc(OCCCCCOc2ccc(C(=N)N)cc2)cc1 (tested in a mixture with another compound)
Potency [1]: inactive
Potency [2]: inactive
Potency [3]: inactive
Potency [4]: inactive
Potency [5]: inactive
Potency [6]: inactive
Potency [7]: inactive
outcome [8]: inactive
Potency [9]: inactive
Potency [10]: inactive
Potency [11]: 20 µM (active)

C=CCN1CCc2c(cc(O)c(O)c2Br)[C@@H](c2ccccc2)C1
Potency [1]: inactive
Potency [2]: inactive
Potency [3]: inactive
Potency [4]: inactive
Potency [5]: inactive
Potency [6]: inactive
Potency [7]: inactive
outcome [8]: inactive
Potency [9]: inactive
Potency [10]: inactive
Potency [11]: 35.5 µM (active)
Potency [13]: inactive
Potency [12]: 18.9 µM (active)
Potency [14]: inactive
Potency [15]: inactive

CC(=O)NCCc1c[nH]c2ccc(O)cc12
Potency [1]: inactive
Potency [2]: inactive
Potency [16]: inactive
Potency [17]: inactive
Potency [3]: inactive
Potency [4]: inactive
Potency [5]: inactive
Potency [6]: inactive
Potency [7]: inactive
Potency [9]: inactive
Potency [10]: inactive
Potency [12]: inactive

COc1ccc(CCN(C)CCc2ccc(OC)c(OC)c2)cc1OC
Potency [1]: inactive
Potency [2]: inactive
Potency [3]: inactive
Potency [4]: inactive
Potency [5]: inactive
Potency [6]: inactive
Potency [7]: inactive
outcome [8]: inactive
Potency [9]: inactive
Potency [10]: inactive
Potency [11]: inactive
Potency [12]: inactive

N[C@H]1CONC1=O
Potency [1]: inactive
Potency [2]: inactive
Potency [3]: inactive
Potency [4]: inactive
Potency [5]: inactive
Potency [6]: inactive
Potency [7]: inactive
outcome [8]: inactive
Potency [9]: inactive
Potency [10]: inactive
Potency [11]: inactive
Potency [12]: inactive

Cc1nc(N=Nc2ccc(C(=O)O)cc2)c(COP(=O)(O)O)c(C=O)c1O
Potency [1]: inactive
Potency [2]: inactive
Potency [3]: inactive
Potency [4]: inactive
Potency [5]: inactive
Potency [6]: inactive
Potency [7]: inactive
outcome [8]: inactive
Potency [9]: inactive
Potency [10]: inactive
Potency [11]: inactive

CSC(=N)N
Potency [1]: inactive
Potency [2]: inactive
Potency [3]: inactive
Potency [4]: inactive
Potency [5]: inactive
Potency [6]: inactive
Potency [7]: inactive
outcome [8]: inactive
Potency [9]: inactive
Potency [10]: inactive
Potency [11]: inactive
Potency [12]: inactive

NC(C(=O)N[C@@H]1C(=O)N2C(C(=O)O)=C(Cl)CS[C@H]12)c1ccccc1 (stereo not given in full)
Potency [1]: inactive
Potency [2]: inactive
Potency [3]: inactive
Potency [4]: inactive
Potency [5]: inactive
Potency [6]: inactive
Potency [7]: inactive
outcome [8]: inactive
Potency [9]: inactive
Potency [10]: inactive
Potency [11]: inactive

Fc1ccc(CN(C2=NCCN2)c2c(Cl)cccc2Cl)cc1
Potency [1]: inactive
Potency [2]: inactive
Potency [3]: inactive
Potency [4]: inactive
Potency [5]: inactive
Potency [6]: inactive
Potency [7]: inactive
outcome [8]: inactive
Potency [9]: inactive
Potency [10]: inactive
Potency [11]: inactive
Potency [12]: inactive

N#Cc1cc([N+](=O)[O-])c2sc(C(N)=O)[n+]([O-])c2c1
Potency [1]: inactive
Potency [2]: inactive
Potency [16]: inactive
Potency [17]: inactive
Potency [3]: 14.7 µM (active)
Potency [4]: inactive
Potency [5]: inactive
Potency [7]: inactive
Potency [9]: inactive
Potency [10]: inactive
Potency [12]: inactive

Reference: PubChem BioAssay (NCATS)
